Measured values taken from PubChem BioAssay AID1159580 (chemical genetic matrix, 2015).
Screen size: about 5,500 compounds; about 2,000 (36%) were called active. Not shown: some 18% with an inconclusive outcome. No stated cut-off is given here; in the data, active means normalized growth mostly below about 0.91 (no sharp cut-off); inconclusive means no clear call, values can overlap the other calls; inactive means mostly above about 0.92. The list shows a part of the results.

Assay: chemical genetic growth profiling, strain panel (AID 1159580);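 further: tested at 20 µM; growth read once vehicle control cultures reached saturation at 30 °C; 1 = growth at the plate median or of vehicle wells; lower values mean less growth of the strain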
Conditions: growth OD

Measured: normalized growth

CO[C@@]1(NC(=O)Cc2cccs2)C(=O)N2C(C(=O)O)=C(COC(N)=O)CS[C@@H]21
inactive: S. cerevisiae deletion strains, locus YJR066W, strain TOR1, hits give low values 0.995 | S. cerevisiae deletion strains, locus YKL009W, strain mrt4, hits give low values 1.01 | S. cerevisiae deletion strains, locus YKL068W, hits give low values 0.992 | S. cerevisiae deletion strains, locus YKL085W, strain MDH1 (second series), hits give low values 0.992 | S. cerevisiae deletion strains, locus YKL085W, strain MDH1, hits give low values 0.992 | S. cerevisiae deletion strains, locus YKL160W, strain elf1, hits give low values 0.927 | S. cerevisiae deletion strains, locus YKL190W, strain CNB1, hits give low values 1.01 | S. cerevisiae deletion strains, locus YKR001C, strain vps1, hits give low values 0.995 | S. cerevisiae deletion strains, locus YKR026C, strain gcn3, hits give low values 0.977 | S. cerevisiae deletion strains, locus YKR091W, strain srl3, hits give low values 0.971 | S. cerevisiae deletion strains, locus YLL001W, strain dnm1, hits give low values 0.966 | S. cerevisiae deletion strains, locus YLL026W, hits give low values 0.986 | S. cerevisiae deletion strains, locus YLL041C, strain sdh2, hits give low values 0.971 | S. cerevisiae deletion strains, locus YLR027C, strain aat2, hits give low values 0.985 | S. cerevisiae deletion strains, locus YLR039C, strain RIC1, hits give low values 0.998 | S. cerevisiae deletion strains, locus YLR058C, strain SHM2, hits give low values 1.01 | S. cerevisiae deletion strains, locus YLR102C, strain apc9, hits give low values 0.989 | S. cerevisiae deletion strains, locus YLR113W, strain HOG1, hits give low values 1.06 | S. cerevisiae deletion strains, locus YLR221C, strain rsa3, hits give low values 1 | S. cerevisiae deletion strains, locus YLR258W, strain gsy2, hits give low values 0.976 | S. cerevisiae deletion strains, locus YLR262C, strain YPT6 (second series), hits give low values 0.98 | S. cerevisiae deletion strains, locus YLR262C, strain YPT6, hits give low values 1.01 | S. cerevisiae deletion strains, locus YLR268W, strain sec22, hits give low values 0.993 | S. cerevisiae deletion strains, locus YLR320W, strain mms22, hits give low values 0.977 | S. cerevisiae deletion strains, locus YLR330W, strain CHS5, hits give low values 1 | S. cerevisiae deletion strains, locus YLR342W, strain FKS1 (second series), hits give low values 0.985 | S. cerevisiae deletion strains, locus YLR342W, strain FKS1, hits give low values 0.953 | S. cerevisiae deletion strains, locus YLR357W, strain rsc2, hits give low values 0.915 | S. cerevisiae deletion strains, locus YLR370C, strain arc18, hits give low values 0.961 | S. cerevisiae deletion strains, locus YLR371W, strain rom2, hits give low values 0.992 | S. cerevisiae deletion strains, locus YLR384C, strain iki3, hits give low values 0.968 | S. cerevisiae deletion strains, locus YLR418C, strain cdc73, hits give low values 0.988 | S. cerevisiae deletion strains, locus YML016C, strain PPZ1, hits give low values 1 | S. cerevisiae deletion strains, locus YML032C, strain rad52, hits give low values 0.994 | S. cerevisiae deletion strains, locus YML120C, strain ndi1, hits give low values 0.986 | S. cerevisiae deletion strains, locus YML124C, strain tub3, hits give low values 0.993 | S. cerevisiae deletion strains, locus YMR058W, strain fet3, hits give low values 0.984 | S. cerevisiae deletion strains, locus YMR078C, strain ctf18, hits give low values 0.993 | S. cerevisiae deletion strains, locus YMR125W, strain sto1, hits give low values 0.963 | S. cerevisiae deletion strains, locus YMR129W, hits give low values 0.971 | S. cerevisiae deletion strains, locus YMR205C, strain PFK2, hits give low values 0.988 | S. cerevisiae deletion strains, locus YMR223W, strain ubp8, hits give low values 0.998 | S. cerevisiae deletion strains, locus YMR231W, strain pep5, hits give low values 0.98 | S. cerevisiae deletion strains, locus YMR307W, strain GAS1, hits give low values 0.975 | S. cerevisiae deletion strains, locus YNL067W, strain RPL9B, hits give low values 1 | S. cerevisiae deletion strains, locus YNL071W, strain lat1, hits give low values 0.973 | S. cerevisiae deletion strains, locus YNL153C, strain GIM3, hits give low values 1.02 | S. cerevisiae deletion strains, locus YNL183C, strain NPR1, hits give low values 1 | S. cerevisiae deletion strains, locus YNL209W, strain ssb2, hits give low values 0.972 | S. cerevisiae deletion strains, locus YNL233W, strain BNI4, hits give low values 1 | S. cerevisiae deletion strains, locus YNL248C, strain rpa49, hits give low values 0.916 | S. cerevisiae deletion strains, locus YNL250W, strain rad50, hits give low values 1.01 | S. cerevisiae deletion strains, locus YNL271C, strain bni1, hits give low values 0.985 | S. cerevisiae deletion strains, locus YNL298W, strain CLA4, hits give low values 0.975 | S. cerevisiae deletion strains, locus YNL307C, strain MCK1, hits give low values 1 | S. cerevisiae deletion strains, locus YNL322C, strain KRE1 (second series), hits give low values 0.972 | S. cerevisiae deletion strains, locus YNL322C, strain KRE1, hits give low values 1.01 | S. cerevisiae deletion strains, locus YNR049C, strain mso1, hits give low values 0.953 | S. cerevisiae deletion strains, locus YNR052C, strain pop2, hits give low values 1 | S. cerevisiae deletion strains, locus YOL006C, strain TOP1, hits give low values 1.08 | S. cerevisiae deletion strains, locus YOL012C, strain htz1 1.61 | S. cerevisiae deletion strains, locus YOL147C, strain pex11, hits give low values 0.992 | S. cerevisiae deletion strains, locus YOR001W, strain rrp6, hits give low values 1 | S. cerevisiae deletion strains, locus YOR061W, strain CKA2, hits give low values 1.01 | S. cerevisiae deletion strains, locus YOR069W, strain VPS5, hits give low values 1 | S. cerevisiae deletion strains, locus YOR070C, strain gyp1, hits give low values 0.979 | S. cerevisiae deletion strains, locus YOR080W, strain dia2, hits give low values 0.986 | S. cerevisiae deletion strains, locus YOR083W, strain WHI5, hits give low values 0.894 | S. cerevisiae deletion strains, locus YOR106W, strain vam3, hits give low values 0.951 | S. cerevisiae deletion strains, locus YOR136W, strain idh2, hits give low values 1 | S. cerevisiae deletion strains, locus YOR144C, strain elg1, hits give low values 0.998 | S. cerevisiae deletion strains, locus YOR184W, strain ser1, hits give low values 1.02 | S. cerevisiae deletion strains, locus YOR231W, strain MKK1, hits give low values 1.09 | S. cerevisiae deletion strains, locus YOR265W, strain rbl2, hits give low values 0.999 | S. cerevisiae deletion strains, locus YOR270C, strain vph1, hits give low values 0.936 | S. cerevisiae deletion strains, locus YOR290C, strain snf2, hits give low values 0.945 | S. cerevisiae deletion strains, locus YOR316C, strain cot1, hits give low values 0.995 | S. cerevisiae deletion strains, locus YPL051W, strain arl3, hits give low values 0.977 | S. cerevisiae deletion strains, locus YPL078C, strain atp4, hits give low values 0.937 | S. cerevisiae deletion strains, locus YPL106C, strain sse1, hits give low values 0.96 | S. cerevisiae deletion strains, locus YPL240C, strain hsp82, hits give low values 0.984 | S. cerevisiae deletion strains, locus YPL256C, strain CLN2, hits give low values 1.08 | S. cerevisiae deletion strains, locus YPR119W, strain clb2, hits give low values 0.992 | S. cerevisiae deletion strains, locus YPR141C, strain kar3, hits give low values 0.994 | S. cerevisiae deletion strains, locus YPR163C, strain tif3, hits give low values 1 | S. cerevisiae deletion strains, locus YPR167C, strain met16, hits give low values 0.998 | S. cerevisiae deletion strains, strain wtn01, hits give low values 0.99 | S. cerevisiae strains, strain wild type, hits give low values 1.01
